Reference: PubChem BioAssay AID463173 (ICCB-Longwood Screening Facility, Harvard Medical School, 2010)
Hit rate of the full screen: of about 52,000 compounds, about 4,300 (8.3%) were called active. Many of the other results were omitted from the sample, so actives are more common in it than they were. A number with no mark means an inactive call. Rule as the data show it: active = survival mostly below about 52% (no sharp cut-off); inactive = mostly above about 56%.

The molecules below were run on DeltatarO mutant (assay: growth inhibition of S. aureus wild type versus tarO mutant, primary screen, teichoic acid synthesis inhibitors, RN4220, OD600 (AID 463173)). Conditions: OD600, 18 h, hits give low values, screened at 18.75 µg/mL (by protocol).

Row | Structure (SMILES) | survival
1 | O=S(=O)(Nc1ccc(Br)cc1)c1ccc2nc(-c3ccccc3)[nH]c2c1 | -1% (active)
2 | CCOC(=O)c1sc(NC(=O)C(C)Sc2nc(-c3ccccc3)cc(C(F)(F)F)n2)c(C(=O)OC)c1C (configuration not stated) | 159%
3 | CC(=O)Nc1ccc(-n2c(CCC(=O)O)ccc2-c2ccc(Br)cc2)cc1 | 45% (active)
4 | Cc1cccc(N(CC(=O)N(C)Cc2ccccc2)S(=O)(=O)c2ccccc2)c1C | 47%
5 | COc1cc(NC(=O)Cn2cc(C(=O)c3ccc(F)cc3)c(=O)c3ccc(C)nc32)cc(OC)c1 | 74%
6 | Cc1ccc(CNC(=O)C2CCN(c3nn4cc(-c5ccc(F)cc5)nc4s3)CC2)cc1 | 87%
7 | N#Cc1c(NC(=O)C(F)(F)F)oc(-c2ccccc2)c1-c1ccccc1 | 12% (active)
8 | COc1ccc(CCNC(=O)c2ccc3c(c2)nc2n3CCOC2)cc1OC | -2% (active)
9 | COc1cc(NC(=O)c2noc3c2CCc2ccccc2-3)cc(OC)c1OC | 88%
10 | O=C1COc2ccccc2N1Cc1ccc(OC(F)(F)F)cc1 | 86%
11 | COc1ccc(NC(=O)Cn2nnc3sc4c(c3c2=O)CCCC4)cc1 | 61%
12 | COc1ccc(CCNC(=O)c2cn(C)c3ccc(S(=O)(=O)N(C)C)cc3c2=O)cc1OC | 84%
13 | CN(CC(=O)Nc1ccc(F)cc1F)S(=O)(=O)c1cccc2nsnc12 | 92%
14 | Cc1ccc2c(Sc3ccc(Cl)cc3)c(C(=O)N3CCCCC3)[nH]c2c1 | 85%
15 | COc1ccc2c(c1)-c1nc(NC(=O)c3ccc(OC)c(Br)c3)sc1CC2 | 59%
16 | O=C(O)c1cccc2cc[nH]c12 | 101%
17 | Cc1cc(C)c(S(=O)(=O)Nc2ccc3oc(C)c(C(=O)OC(C)C)c3c2)cc1C | 48% (active)
18 | CC1=C(C(=O)Nc2ccccc2C)C(c2ccccc2O)NC(=S)N1 (configuration not stated) | 103%
19 | COc1ccc(-c2cc(C(F)(F)F)nc(SCC(=O)N3CCC(C)CC3)n2)cc1 | 56%
20 | COC(=O)CC1Oc2ccc(Cl)cc2-n2cc(-c3ccc(F)cc3)nc21 (configuration not stated) | 90%
21 | O=c1oc2ccc3ccccc3c2cc1-c1nnc(Nc2cccc(C(F)(F)F)c2)s1 | 81%
22 | Cc1cc(N)cc(C(=O)O)c1O | 104%
23 | CCOC(=O)c1cc(OC(=O)c2cccc(C)c2)n(-c2ccccc2)n1 | 59%
24 | CCOC(=O)c1ccccc1NC(=O)N(C(C)C)C1CCN(C(C)=O)CC1 | 73%
25 | Oc1ccc(-c2nc(-c3ccccc3)c(-c3ccc(Br)cc3)[nH]2)cc1 | -4% (active)
26 | Cc1cccc(N2CCN(CCCNC(=O)c3sc4ncccc4c3-n3cccc3)CC2C)c1 (configuration not stated) | 105%
27 | COc1ccc(N2CC(NC(=O)/C=C\c3ccc(OC)c(OC)c3)CC2=O)cc1 (configuration not stated) | 55%
